# Reference: ChEMBL document CHEMBL3988442, “University of Dundee, Small-Polar-MMV Screening Library” (2021)
# For some of these results: Measured potencies and affinities stand elsewhere.
# Tests used:
# Set-up in all cases: scale not given: direction of the effect not stated beside the values
# [1] = molecular target: Protein translocase subunit SecA (Escherichia coli (strain K12)) (UniProt P10408); test: Assay to Identify E. coli SecA ATPase Inhibitors; type: functional; conditions: 30 µM
# [2] = molecular target: T1, Ubiquitin-activating enzyme e1, putative (Leishmania donovani (strain BPK282A1)) (UniProt E9BSI1); test: Leishmania donovani Ubiquitin Activating Enzyme (LdE1); type: functional; conditions: 30 µM
# T1 sequence (whole entry): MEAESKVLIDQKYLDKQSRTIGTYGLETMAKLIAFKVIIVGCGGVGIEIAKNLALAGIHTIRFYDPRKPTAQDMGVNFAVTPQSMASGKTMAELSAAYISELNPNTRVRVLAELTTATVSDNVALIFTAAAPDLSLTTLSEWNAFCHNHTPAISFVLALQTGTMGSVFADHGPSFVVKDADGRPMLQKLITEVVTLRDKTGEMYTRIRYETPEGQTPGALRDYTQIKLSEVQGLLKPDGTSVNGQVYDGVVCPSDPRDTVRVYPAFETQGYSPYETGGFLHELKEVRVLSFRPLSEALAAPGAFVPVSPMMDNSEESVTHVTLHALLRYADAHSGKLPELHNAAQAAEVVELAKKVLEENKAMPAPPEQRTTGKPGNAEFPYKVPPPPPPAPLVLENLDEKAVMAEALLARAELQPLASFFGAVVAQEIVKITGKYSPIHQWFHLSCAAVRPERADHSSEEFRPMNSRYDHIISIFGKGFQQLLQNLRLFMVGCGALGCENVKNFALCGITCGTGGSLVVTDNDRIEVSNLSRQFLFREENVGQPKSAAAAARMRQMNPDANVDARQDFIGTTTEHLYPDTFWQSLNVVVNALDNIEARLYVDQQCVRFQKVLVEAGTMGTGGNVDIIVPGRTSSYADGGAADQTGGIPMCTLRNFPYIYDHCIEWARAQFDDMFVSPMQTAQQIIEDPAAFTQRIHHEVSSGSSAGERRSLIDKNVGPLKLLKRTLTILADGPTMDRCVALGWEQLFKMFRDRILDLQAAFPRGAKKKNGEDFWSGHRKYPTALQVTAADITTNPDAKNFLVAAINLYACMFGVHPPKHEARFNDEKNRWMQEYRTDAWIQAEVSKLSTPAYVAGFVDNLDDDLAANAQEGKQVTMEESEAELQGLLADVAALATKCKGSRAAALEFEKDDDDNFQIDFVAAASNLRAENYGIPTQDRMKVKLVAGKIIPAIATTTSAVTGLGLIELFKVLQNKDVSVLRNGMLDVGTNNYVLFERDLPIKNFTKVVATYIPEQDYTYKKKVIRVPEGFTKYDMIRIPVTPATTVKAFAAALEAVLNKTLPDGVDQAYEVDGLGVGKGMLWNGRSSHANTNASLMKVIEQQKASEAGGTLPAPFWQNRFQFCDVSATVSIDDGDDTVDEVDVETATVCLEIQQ
# [3] = molecular target: AMP-activated protein kinase, AMPK (Homo sapiens) (UniProt P54646+O43741+P54619+Q9UGJ0+Q9Y478+Q13131+Q9UGI9); test: AMP-dependent Kinase enzyme assay. An in vitro enzyme assay that detects ADP turnover that is directly proportional to AMPK activity. This uses naive AMPK that is activated during the assay with MK-8722; type: functional; conditions: 30 µM
# [4] = molecular target: Sialic acid-binding Ig-like lectin 9 (Homo sapiens) (UniProt Q9Y336); test: Hs-Siglec9 ALPHAscreen SOP 20170721; conditions: 10 µM
# Trypanosoma cruzi = test: Trypanosoma cruzi phosphomannomutase and mannose-1-phosphate guanylyltransferase assay; type: functional; conditions: 10 µM
# [5] = molecular target: T2, Arginase-2, mitochondrial (Homo sapiens) (UniProt P78540); test: in vitro enzyme assay to detect the production of urea directly proportional to the activity of Arginase II; type: functional; conditions: 33.3 µM; further: in the data most compounds retested in dose-response had high values
# T2 sequence (whole entry): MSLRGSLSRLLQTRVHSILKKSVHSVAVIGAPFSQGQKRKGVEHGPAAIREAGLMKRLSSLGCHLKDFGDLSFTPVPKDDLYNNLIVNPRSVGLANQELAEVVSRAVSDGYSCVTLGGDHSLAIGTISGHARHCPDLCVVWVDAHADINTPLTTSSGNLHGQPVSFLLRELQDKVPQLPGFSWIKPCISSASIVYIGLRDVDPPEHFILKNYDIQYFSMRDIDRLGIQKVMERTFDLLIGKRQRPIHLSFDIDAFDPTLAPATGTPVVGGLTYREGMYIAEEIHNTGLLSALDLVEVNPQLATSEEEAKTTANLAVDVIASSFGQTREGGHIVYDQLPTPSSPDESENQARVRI
# [6] = molecular target: T3, Proteasome subunit beta (Trypanosoma cruzi) (UniProt O96673); test: Trypanosoma cruzi proteasome chymotrypsin-like activity (TcProtChymo) assay.; further: in the data most compounds retested in dose-response had high values; type: functional; conditions: 9.37 µM
# T3 sequence (whole entry): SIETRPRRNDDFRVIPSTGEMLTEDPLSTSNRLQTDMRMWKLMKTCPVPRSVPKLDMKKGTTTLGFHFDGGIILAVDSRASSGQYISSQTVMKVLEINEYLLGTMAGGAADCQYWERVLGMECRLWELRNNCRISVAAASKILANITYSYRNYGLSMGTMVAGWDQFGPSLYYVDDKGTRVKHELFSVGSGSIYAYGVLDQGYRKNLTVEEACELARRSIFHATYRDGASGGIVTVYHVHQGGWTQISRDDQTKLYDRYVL
# Homo sapiens = species on record: Homo sapiens; test: To identify inhibition of the IFN signalling (Jak-Stat) pathway via expression of an eGFP reporter gene under the control of an IFN-stimulated response element (ISRE) containing MxA promoter.; type: functional; conditions: 30 µM
# [7] = molecular target: T4, Tyrosyl-tRNA synthetase, putative (Trypanosoma cruzi (strain CL Brener)) (UniProt Q4DSP6); test: Trypanosoma cruzi tyrosyl tRNA synthetase (TcYRS) _High Tyrosine SOP; type: functional; conditions: 30 µM; further: in the data most compounds retested in dose-response had high values
# T4 sequence (whole entry): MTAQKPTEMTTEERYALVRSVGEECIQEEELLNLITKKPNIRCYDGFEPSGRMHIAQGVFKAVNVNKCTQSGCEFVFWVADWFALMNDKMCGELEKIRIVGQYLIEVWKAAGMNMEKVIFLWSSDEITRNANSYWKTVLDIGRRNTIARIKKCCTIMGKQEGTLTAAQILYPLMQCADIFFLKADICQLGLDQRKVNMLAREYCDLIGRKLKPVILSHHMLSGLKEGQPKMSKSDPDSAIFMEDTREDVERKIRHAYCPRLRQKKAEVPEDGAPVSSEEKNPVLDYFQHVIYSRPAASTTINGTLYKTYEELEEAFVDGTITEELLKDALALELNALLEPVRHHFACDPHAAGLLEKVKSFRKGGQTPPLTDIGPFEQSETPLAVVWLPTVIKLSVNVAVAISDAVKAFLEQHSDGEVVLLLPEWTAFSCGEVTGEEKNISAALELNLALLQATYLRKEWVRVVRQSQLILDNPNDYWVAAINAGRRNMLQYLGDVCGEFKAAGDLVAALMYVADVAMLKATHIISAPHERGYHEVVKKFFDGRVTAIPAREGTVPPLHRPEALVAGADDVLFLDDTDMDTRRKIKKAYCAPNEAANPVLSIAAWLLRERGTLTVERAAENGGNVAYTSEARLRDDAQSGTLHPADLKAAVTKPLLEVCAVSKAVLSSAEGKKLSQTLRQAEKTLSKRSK
# [8] = molecular target: T4, Tyrosyl-tRNA synthetase, putative (Trypanosoma cruzi (strain CL Brener)); test: Trypanosoma cruzi tyrosyl tRNA synthetase (TcYRS) SOP; type: functional; conditions: 30 µM
# [9] = molecular target: Chromo domain-containing protein 1 (Saccharomyces cerevisiae (strain ATCC 204508 / S288c) (Baker's yeast)) (UniProt P32657); test: ScCHD-1 Enzyme Inhibition Assay; type: functional; conditions: 30 µM; further: in the data most compounds retested in dose-response had high values
# Sequence of Chromo domain-containing protein 1 (Saccharomyces cerevisiae (strain ATCC 204508 / S288c) (Baker's yeast)) (P32657 whole entry, the tested form may be a part): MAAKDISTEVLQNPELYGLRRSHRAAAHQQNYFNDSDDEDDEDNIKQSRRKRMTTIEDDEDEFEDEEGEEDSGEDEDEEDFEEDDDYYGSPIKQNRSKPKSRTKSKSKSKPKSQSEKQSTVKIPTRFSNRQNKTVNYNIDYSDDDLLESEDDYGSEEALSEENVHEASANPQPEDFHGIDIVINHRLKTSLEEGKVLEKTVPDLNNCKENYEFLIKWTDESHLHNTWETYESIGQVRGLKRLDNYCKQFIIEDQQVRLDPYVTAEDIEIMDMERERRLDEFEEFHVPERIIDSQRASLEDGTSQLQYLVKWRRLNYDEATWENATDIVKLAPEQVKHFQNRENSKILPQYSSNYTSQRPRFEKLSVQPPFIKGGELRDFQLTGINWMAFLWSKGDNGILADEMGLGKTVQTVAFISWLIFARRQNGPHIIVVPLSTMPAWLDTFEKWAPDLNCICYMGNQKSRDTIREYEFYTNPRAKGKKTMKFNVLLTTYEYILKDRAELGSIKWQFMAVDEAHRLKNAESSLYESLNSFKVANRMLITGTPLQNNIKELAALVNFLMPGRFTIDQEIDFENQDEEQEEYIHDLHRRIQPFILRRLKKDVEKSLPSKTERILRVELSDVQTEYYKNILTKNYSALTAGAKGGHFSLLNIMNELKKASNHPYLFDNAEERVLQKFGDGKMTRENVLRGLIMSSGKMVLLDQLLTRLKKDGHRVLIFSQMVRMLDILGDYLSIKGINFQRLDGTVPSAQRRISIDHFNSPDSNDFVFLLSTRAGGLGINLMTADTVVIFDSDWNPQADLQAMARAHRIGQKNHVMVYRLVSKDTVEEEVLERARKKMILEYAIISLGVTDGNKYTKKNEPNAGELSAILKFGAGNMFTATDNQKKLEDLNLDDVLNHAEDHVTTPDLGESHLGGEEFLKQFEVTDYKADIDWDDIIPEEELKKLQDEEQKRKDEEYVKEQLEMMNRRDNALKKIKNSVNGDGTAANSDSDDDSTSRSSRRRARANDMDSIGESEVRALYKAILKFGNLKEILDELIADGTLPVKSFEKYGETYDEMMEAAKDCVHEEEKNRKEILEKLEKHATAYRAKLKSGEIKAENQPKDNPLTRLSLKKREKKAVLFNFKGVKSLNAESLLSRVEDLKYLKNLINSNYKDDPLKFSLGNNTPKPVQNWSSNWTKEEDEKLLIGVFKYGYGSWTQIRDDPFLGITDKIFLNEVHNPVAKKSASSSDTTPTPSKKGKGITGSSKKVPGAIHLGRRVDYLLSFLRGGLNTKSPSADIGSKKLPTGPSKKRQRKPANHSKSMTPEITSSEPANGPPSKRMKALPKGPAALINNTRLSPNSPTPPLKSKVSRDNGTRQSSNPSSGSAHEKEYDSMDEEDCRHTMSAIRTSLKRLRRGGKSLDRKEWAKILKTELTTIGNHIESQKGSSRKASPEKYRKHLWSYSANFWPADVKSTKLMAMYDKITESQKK
# Sequence of Sialic acid-binding Ig-like lectin 9 (Homo sapiens) (Q9Y336 whole entry): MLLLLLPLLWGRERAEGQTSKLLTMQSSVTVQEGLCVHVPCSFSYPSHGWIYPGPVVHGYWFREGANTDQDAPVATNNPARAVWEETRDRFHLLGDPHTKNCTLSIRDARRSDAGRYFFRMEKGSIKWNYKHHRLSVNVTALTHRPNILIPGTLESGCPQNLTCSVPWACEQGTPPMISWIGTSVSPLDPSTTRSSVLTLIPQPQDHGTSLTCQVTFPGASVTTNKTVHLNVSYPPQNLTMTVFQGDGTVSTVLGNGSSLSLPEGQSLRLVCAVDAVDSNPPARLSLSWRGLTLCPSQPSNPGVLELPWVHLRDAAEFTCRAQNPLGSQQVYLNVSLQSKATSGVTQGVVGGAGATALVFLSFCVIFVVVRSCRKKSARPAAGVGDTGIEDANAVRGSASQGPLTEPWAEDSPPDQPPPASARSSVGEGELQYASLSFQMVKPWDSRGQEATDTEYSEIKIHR
# Sequence of Protein translocase subunit SecA (Escherichia coli (strain K12)) (P10408 whole entry): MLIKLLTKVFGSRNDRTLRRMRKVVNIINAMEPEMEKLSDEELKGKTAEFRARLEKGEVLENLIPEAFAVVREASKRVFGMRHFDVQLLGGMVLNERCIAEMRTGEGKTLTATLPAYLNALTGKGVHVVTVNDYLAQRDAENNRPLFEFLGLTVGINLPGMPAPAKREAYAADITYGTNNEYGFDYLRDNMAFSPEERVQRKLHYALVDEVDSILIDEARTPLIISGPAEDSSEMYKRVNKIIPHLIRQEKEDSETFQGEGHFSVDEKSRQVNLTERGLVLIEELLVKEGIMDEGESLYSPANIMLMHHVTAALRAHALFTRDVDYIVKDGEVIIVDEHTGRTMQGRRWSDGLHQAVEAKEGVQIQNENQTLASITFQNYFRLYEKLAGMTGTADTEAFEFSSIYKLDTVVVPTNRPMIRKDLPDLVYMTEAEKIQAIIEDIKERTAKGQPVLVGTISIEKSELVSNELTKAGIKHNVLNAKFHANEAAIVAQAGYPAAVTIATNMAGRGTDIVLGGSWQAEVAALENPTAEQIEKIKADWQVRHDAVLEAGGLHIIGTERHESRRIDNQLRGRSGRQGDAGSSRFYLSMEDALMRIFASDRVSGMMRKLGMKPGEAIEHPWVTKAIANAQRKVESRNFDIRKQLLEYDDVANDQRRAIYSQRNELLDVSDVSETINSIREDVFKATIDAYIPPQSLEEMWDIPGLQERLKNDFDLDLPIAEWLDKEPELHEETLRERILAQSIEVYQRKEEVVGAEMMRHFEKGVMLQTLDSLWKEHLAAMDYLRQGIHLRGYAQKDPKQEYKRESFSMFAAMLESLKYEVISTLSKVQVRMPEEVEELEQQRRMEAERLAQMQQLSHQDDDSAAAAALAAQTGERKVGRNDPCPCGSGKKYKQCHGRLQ
Compound,Percent Effect [1],Percent Effect [2],Percent Effect [3],Percent Effect [4],Percent Effect (Trypanosoma cruzi),Percent Effect [5],Percent Effect [6],Percent Effect (Homo sapiens),Percent Effect [7],Percent Effect [8],Percent Effect [9]
Cc1nc(C)c(CC(=O)Nc2ncc(C)s2)c(=O)[nH]1,-0.904%,13.2%,-1.41%,14.1%,1.5%,-1.53%,-2.51%,-6.67%,5.39%,17.1%,-5.26%
CCOC(=O)CN1CCC(C(=O)c2cc(F)ccc2F)CC1,-9.27%,-5.26%,-10.9%,11.4%,12.4%,-1.53%,4.01%,2.26%,5.39%,7.32%,-11.5%
Cc1cc(C)c(OCC(=O)NS(=O)(=O)c2cccnc2)c(C)c1,-3.5%,21.1%,-5.54%,1.96%,3.95%,-0.766%,16%,6.77%,10.3%,24.4%,-14%
COCCN1CCC(CN(CC2CCCO2)C(=O)CCNC(C)=O)CC1 (stereo not given),-1.45%,-4.17%,-2.84%,-5.53%,-1.26%,0.883%,1.75%,-4.52%,0%,0%,1.82%
CC(C)c1noc(CN(Cc2cccs2)C2CC2)n1,-4.69%,-5.2%,7.3%,44.2%,-5.61%,4.14%,5.16%,18.1%,-4.3%,-8.64%,2.56%
Nc1nccc(N2CCC(Cc3ccccc3Cl)(C(=O)O)CC2)n1,-1.91%,16.2%,-3.46%,22.5%,6.56%,9.52%,18.1%,-0.891%,5.82%,21.9%,-7.9%
CC(=O)NC1CCCN(C(=O)NCc2ccc(-c3ccn[nH]3)cc2)C1 (stereo not given),-4.57%,21.1%,2.99%,-2.61%,3.83%,0%,12.4%,-12.3%,8.37%,23.5%,-8.05%
Cc1nc(NC2CCCC2)cc(C2CCN2C(=O)c2ccccc2)n1 (stereo not given),-6.88%,4.05%,3.55%,0.412%,3.16%,-1.62%,6.08%,-2.7%,1.07%,3.9%,-22.1%
CC(C)(C)C(=O)N1CCC(c2nc(O)cc(-c3ccccn3)n2)CC1,-0.499%,12.2%,8.91%,-7.12%,-0.79%,-5.34%,12%,11.1%,2.15%,1.3%,-8.6%
CN(CCCOc1ccccc1)C(=O)CN1CCc2cncnc2C1,-1.71%,26.3%,-41.1%,4.54%,9.24%,-0.719%,10.6%,-5.43%,30.1%,38.3%,-11.5%
CC(=O)Nc1nc(C(=O)Nc2ccc(F)cc2)cs1,-2.09%,15.6%,28%,-6.42%,-1.86%,-15.4%,16.7%,8.03%,7.62%,18.8%,3.31%
CCC(=O)NC1CCN(c2cccc(CC)c2)CC1,-7.28%,3.8%,2.12%,-4.76%,1.13%,-1.5%,4.97%,16.9%,3.12%,-10.1%,-27.3%
CCC(C)N(C)S(=O)(=O)c1ccc(CCNC(C)=O)s1 (stereo not given),-1.87%,-4.17%,-4.26%,-5.04%,-2.62%,0.442%,8.77%,10.4%,-3.16%,-5.13%,5.31%
CCOCC(O)CN1CCN(C(=O)c2cccnc2OC)CC1 (stereo not given),-3.44%,0%,4.2%,3.65%,-0.936%,2.85%,-3.72%,5.16%,3.88%,0%,1.44%
CC(=O)NC(C)c1ccc(OCC2CC2)c(F)c1 (stereo not given),-2.63%,5.26%,-0.202%,5%,3.21%,-9.47%,4.7%,7.74%,4.25%,7.79%,-7.19%
COc1ccc(C2CC(=O)Oc3cc(C)[nH]c(=O)c32)cc1 (stereo not given),-5.52%,6.67%,5.42%,2.83%,4.13%,-0.528%,11.1%,3.33%,2.12%,5.13%,-1.69%
O=C(NCCN1CCC(c2cccs2)CC1)Nc1cccs1,-5.82%,0%,-3.98%,20.2%,4.7%,1.36%,14.6%,10.4%,12.9%,17.5%,-2.26%
CC(NC(=O)NCCCN1CCCCCC1)c1nncn1C (stereo not given),-2.66%,10.8%,-6.67%,18.7%,6.78%,-6.47%,-5.03%,18%,5.94%,18.3%,-3.61%
CNS(=O)(=O)c1ccc(C(=O)N2CCCC(n3cccn3)C2)cc1 (stereo not given),-7.19%,13.2%,-7.33%,8.86%,4.89%,-4.21%,2.17%,1.3%,3.43%,17.1%,-14.7%
O=C(CCc1ccccc1F)NS(=O)(=O)c1ccc2c(c1)OCCCO2,-6.43%,11.4%,2.28%,1.9%,-0.923%,-4.95%,9.09%,6.8%,2.08%,12.7%,-20.4%
